# About 350 (0.27%) of roughly 130,000 compounds were called active. Cut-off read from the data, not from the text of the source: active = z-score below about -2 (passing the limit was not always enough); inactive = the rest. Shown is part of a subset that was picked to be rich in actives.
# Test: PubChem AID 504770
# Conditions: E. coli YBA685 rctB-dependent plasmid, OD600 growth, 3 h; hits give low values
row,Structure (SMILES),z-score
1,COc1ccc(C2CC(=O)C3=C(C2)NC(=O)CC3c2ccc3c(c2)OCO3)cc1 (centres undefined),0.05 (inactive)
2,COc1cc(CNc2ccc3[nH]c(=O)[nH]c3c2)ccc1OCC(N)=O,1.6 (inactive)
3,O=C(Cn1c(=O)oc2cc(S(=O)(=O)NCc3ccccc3)ccc21)NC1CCCC1,2.3 (inactive)
4,Cn1[nH]c2nc3[nH]n(C)c(=O)c3c(-c3ccccc3)c2c1=O,0.65 (inactive)
5,CCN1CCN(C(=O)c2ccc(/C=C3/Sc4ccccc4N(Cc4ccccc4C)C3=O)cc2)CC1,0.25 (inactive)
6,O=C(CCSc1nc(-c2ccco2)cc(C(F)(F)F)n1)N1CCCC1,0.85 (inactive)
7,O=C(CCS(=O)(=O)c1cc(Br)cc2c1N(C(=O)C1CC1)CC2)NCc1ccc(F)cc1,-0.8 (inactive)
8,CC1CCCCC1NC(=O)COC(=O)c1nc(Cl)ccc1Cl (centres undefined),-0.55 (inactive)
9,Cc1ccccc1C(CC(=O)O)N1Cc2ccccc2C1=O (centres undefined),-0.8 (inactive)
10,CCNCC(=O)Nc1ccc(NC(C)=O)cc1,0.15 (inactive)
11,O=C1CC2(CCN(C(=O)Cc3ccccc3)CC2)Oc2ccccc21,2.85 (inactive)
12,CCOC(=O)c1c(NC(=O)c2cc3ccccc3o2)sc2c1CC(C)(C)OC2,1.4 (inactive)
13,Cc1onc(-c2c(Cl)cccc2Cl)c1/C=N/O,-0.4 (inactive)
14,Cc1ccc(NNC(=O)C(C)(C)O)c(C)c1,-0.15 (inactive)
15,Cc1ccccc1NC(=O)NC(=O)CC#N,0.45 (inactive)
16,c1ccc(-n2nnnc2Sc2nc(C3CC3)n(-c3ccccc3)n2)cc1,0.25 (inactive)
17,CCc1ccc(C(=O)COC(=O)c2cccc(-n3cccc3)c2)s1,1.2 (inactive)
18,CCn1c(SCC(=O)Nc2ccc3c(c2)OCCCO3)nc2cc(S(N)(=O)=O)ccc21,2.15 (inactive)
19,Cc1nc2c3ccccc3n3c(CCCC(=O)NCc4ccccn4)nnc3n2n1,1.15 (inactive)
20,CCCCn1c2ccccc2c2nc3ccccc3nc21,0.05 (inactive)
21,CC1CC(C)CN(C(=O)COC(=O)c2cccnc2Nc2ccccc2F)C1 (centres undefined),0.1 (inactive)
22,CC1(C)CC(=O)c2c(SCCO)sc(C#N)c2C1,-0.35 (inactive)
23,COc1ccc(CNC(=O)COc2ncnc3ccccc23)cc1,0.2 (inactive)

row,Structure (SMILES),z-score
1,N#Cc1c(SCC(=O)C23CC4CC(CC(C4)C2)C3)sc2c(=O)[nH]c(=O)[nH]c12,-0.7 (inactive)
2,COCCn1c(C)cc(C(=O)COC(=O)Cn2c(C)csc2=O)c1C,-0.2 (inactive)
3,CC(=O)Oc1cccc2c1C(=O)C=CC2=O,-6.5 (active)
4,COc1ccc(C(=O)Nc2ccc(-n3nncc3-c3ccccc3)cc2)cc1,-0.9 (inactive)
5,Cc1ccccc1C(=O)CC#N,-3.2 (active)
6,COc1ccc2c(CC(=O)OCc3cc(Cl)c4c(c3)OCCCO4)coc2c1,-0.55 (inactive)
7,CC(=O)Oc1cccc2c1OC(C)(C)C2,1.6 (inactive)
8,Cc1nc(/N=C(/N)NC(=O)c2ccccc2)nc2ccccc12,0.6 (inactive)
9,CCOC(=O)C(Cc1ccccc1)C(=O)Nc1cccc(C)n1 (centres undefined),-0.4 (inactive)
10,COC(=O)c1ccc(CNC(=O)C(C)Sc2ccccc2)cc1 (centres undefined),-0.15 (inactive)
11,CC(=O)Oc1ccc2c(=O)c(-c3ccccc3)coc2c1C,0.9 (inactive)
12,O=C(CSC1=NC2(CCCC2)Nc2ccccc21)Nc1ccc2c(c1)OCCO2,0 (inactive)
13,O=C1C(=O)N(CCO)C(c2ccccc2)/C1=C(/O)c1ccccc1 (centres undefined),-0.3 (inactive)
14,O=C1Nc2ccccc2C1=Nc1cccc(C(F)(F)F)c1,-1.05 (inactive)
15,CC(=O)Nc1ccc(N2C(=O)C=CC2=O)cc1,-2.5 (active)
16,CC(N)C(=O)Nc1ccc2c(c1)Cc1ccccc1-2 (centres undefined),-1.1 (inactive)
17,O=C1CCCC2=C1C(c1ccccn1)Nc1ccc3ncccc3c12 (centres undefined),-0.55 (inactive)
18,CCc1cccc(NC(=O)CC(=O)Nc2ccc3nc4n(c(=O)c3c2)CCCCC4)c1,0.6 (inactive)
19,CCc1ccc(CCC(=O)O)cc1,0.8 (inactive)
20,O=C(NC1CCCC1)c1cc(-c2ccc(Br)cc2)on1,-2.5 (active)
21,COc1ccc(C2C(C#N)(C#N)C2(C#N)C#N)cc1,0.05 (inactive)
22,CN1CCN(c2nc(C34CC5CC(CC(C5)C3)C4)cs2)CC1,0.45 (inactive)
23,CN1CCCc2cc(-c3ccnc4ccccc34)ccc21,0.35 (inactive)

row,Structure (SMILES),z-score
1,CC(NC(=O)CC1=NS(=O)(=O)c2ccccc2N1)c1ccccc1 (centres undefined),0.8 (inactive)
2,Cc1nc(S(=O)(=O)NCc2ccc(-c3cccs3)cc2)cn1C,-0.2 (inactive)
3,COC(=O)c1sc(=S)n(-c2ccc(C)cc2)c1N,0.95 (inactive)
4,CC(=O)Nc1ccc(C(=O)N(C)Cc2cccc(F)c2)cc1,1.3 (inactive)
5,Cc1ccccc1Oc1ccc(S(=O)(=O)N2CC(C)OC(C)C2)cc1 (centres undefined),0.7 (inactive)
6,CCSc1nnc(SCC(=O)c2ccc3[nH]c(=O)[nH]c3c2)s1,1.6 (inactive)
7,O=C(CNC1CCCC1)Nc1ccc(N2CCCC2)cc1,-0.15 (inactive)
8,COC(=O)N/N=C/c1c[n+]([O-])c2ccccc2[n+]1[O-],-3.7 (active)
9,N#Cc1c(C(F)(F)F)cc(=O)[nH]c1S,-0.6 (inactive)
10,Cc1cc(C)c(C)c(OCC(=O)N(Cc2nc(-c3ccccc3)no2)C2CCCCC2)c1,-0.5 (inactive)
11,O=C(c1[nH]nc2c1CCc1ccccc1-2)N1CCCC1,-0.15 (inactive)
12,c1ccn2c(c1)nc1nc3nonc3nc12,-5.05 (active)
13,CCN1CCN(c2ccc(NC(=O)[C@H](Cc3ccccc3)N3Cc4ccccc4C3=O)cc2)CC1,1.2 (inactive)
14,NC(=O)CSc1ccccc1NC(=O)c1cc(-c2cccs2)nn1-c1ccccc1,3.15 (inactive)
15,O=C1NCCCCC1NC(=S)Nc1ccccc1 (centres undefined),-0.25 (inactive)
16,O=C(CCc1ccccc1)Nc1nnc(SCC(=O)N2CCCCCC2)s1,-0.2 (inactive)
17,C=CCNc1nc(OC)nc(OC)n1,0.15 (inactive)
18,CCOc1ccc(/C=c2/sc3nnc(-c4ccccc4C)n3c2=O)cc1,-0.2 (inactive)
19,Cc1nn(CCCC(=O)NCCC2=CCCCC2)c(=O)c2nccn12,0.9 (inactive)
20,C/C=C/C(=O)Nc1ccc(N2CCN(c3ccc(C(F)(F)F)cn3)CC2)nc1,0.05 (inactive)
21,CCS(=O)(=O)c1ccc2c(c1)N1CCS(=O)(=O)N=C1O2,0.9 (inactive)
22,CS(=O)(=O)Nc1ccccc1C(=O)OCC(=O)NC1CC1,-0.75 (inactive)
23,CN(C)c1ccc(/C=N/S(=O)(=O)c2ccccc2)cc1,-1.15 (inactive)

# Source: PubChem BioAssay AID504770 (ICCB-Longwood Screening Facility, Harvard Medical School, 2011)
